Assay results published in PubChem BioAssay (NCI).
About 83,000 compounds went through this panel and 20% of them were active in at least one assay; those are over-represented in the sample as a whole.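 Assay: single dose, 48 h. Readout: percent growth (0 = no net growth; negative = cell death). Active: <10.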 Activity calls are given as the source filed them.

How the values were obtained:
Experiment in all cases: NCI-60 one-dose screen, 48 h (100 = growth as untreated, 0 = no growth, -100 = all killed)
Details in all cases: 10 µM unless noted
SR leukemia = system: SR leukemia
RPMI-8226 leukemia = system: RPMI-8226 leukemia
OVCAR-8 ovarian = system: OVCAR-8 ovarian
OVCAR-5 ovarian = system: OVCAR-5 ovarian
OVCAR-4 ovarian = system: OVCAR-4 ovarian
SK-OV-3 ovarian = system: SK-OV-3 ovarian
IGROV1 ovarian = system: IGROV1 ovarian
OVCAR-3 ovarian = system: OVCAR-3 ovarian
HS 578T breast = system: HS 578T breast
NCI/ADR-RES ovarian = system: NCI/ADR-RES ovarian

Measured: growth

CSc1oc(C)nc1[P+](c1ccccc1)(c1ccccc1)c1ccccc1
active: RPMI-8226 leukemia 6.31%
inactive: SR leukemia 30.6% | OVCAR-8 ovarian 60.1% | OVCAR-5 ovarian 83.1% | OVCAR-4 ovarian 34.6% | SK-OV-3 ovarian 57.7% | IGROV1 ovarian 60.6% | OVCAR-3 ovarian 36.9% | HS 578T breast 55% | NCI/ADR-RES ovarian 106%

COc1c(C(=O)Nc2ccc(C)c(Br)c2)ccc2ccccc12
inactive: SR leukemia 54.3% | RPMI-8226 leukemia 95.7% | OVCAR-8 ovarian 99.3% | OVCAR-5 ovarian 92.2% | OVCAR-4 ovarian 82.9% | SK-OV-3 ovarian 97.9% | IGROV1 ovarian 94.3% | OVCAR-3 ovarian 107% | HS 578T breast 85.5% | NCI/ADR-RES ovarian 84.6%

CCC1=C[C@@H]2C[C@]3(C(=O)OC)c4[nH]c5ccccc5c4CC[N@+](CC(=O)Nc4cc5c(cc4OC)N(C)[C@H]4[C@@](O)(C(=O)OC)[C@H](OC(C)=O)[C@]6(CC)C=CCN7CC[C@]54[C@@H]76)(C2)[C@H]13
inactive: SR leukemia 99.4% | RPMI-8226 leukemia 105% | OVCAR-8 ovarian 102% | OVCAR-5 ovarian 109% | OVCAR-4 ovarian 104% | SK-OV-3 ovarian 105% | IGROV1 ovarian 104% | OVCAR-3 ovarian 109% | HS 578T breast 99.4% | NCI/ADR-RES ovarian 106%

CCCCC1=C(P(=O)(O)O)N[C@H](C(=O)O)CS1
inactive: SR leukemia 96.4% | RPMI-8226 leukemia 99.7% | OVCAR-8 ovarian 95.5% | OVCAR-5 ovarian 94.4% | OVCAR-4 ovarian 91.3% | SK-OV-3 ovarian 80.7% | IGROV1 ovarian 94.3% | OVCAR-3 ovarian 106% | HS 578T breast 109% | NCI/ADR-RES ovarian 108%

CCOC(=O)c1ccc(NC(=O)c2nc(-c3cc(OC)c(OC)c(OC)c3)n(-c3ccc(Cl)cc3)n2)cc1
inactive: SR leukemia 92.7% | RPMI-8226 leukemia 82.1% | OVCAR-8 ovarian 91.5% | OVCAR-5 ovarian 101% | OVCAR-4 ovarian 95.4% | SK-OV-3 ovarian 94.3% | IGROV1 ovarian 88.9% | OVCAR-3 ovarian 99.7% | HS 578T breast 74.5% | NCI/ADR-RES ovarian 90.8%

O=C(c1ccncc1)N1N=C(c2ccc(Cl)cc2)C[C@H]1c1cn(-c2ccccc2)nc1-c1ccccc1
inactive: SR leukemia 91.1% | RPMI-8226 leukemia 105% | OVCAR-8 ovarian 74.6% | OVCAR-5 ovarian 105% | OVCAR-4 ovarian 82.6% | SK-OV-3 ovarian 83.4% | IGROV1 ovarian 99.4% | OVCAR-3 ovarian 94.7% | HS 578T breast 87.2% | NCI/ADR-RES ovarian 87%

CC(C)Cn1cnc2c(=O)[nH]c(N)nc21
inactive: SR leukemia 90.3% | RPMI-8226 leukemia 104% | OVCAR-8 ovarian 97% | OVCAR-5 ovarian 110% | OVCAR-4 ovarian 103% | SK-OV-3 ovarian 78% | IGROV1 ovarian 104% | OVCAR-3 ovarian 109% | HS 578T breast 106% | NCI/ADR-RES ovarian 105%

COc1c(B(O)O)cccc1-c1cc(C)c2c(ccc3[nH]ncc32)n1
inactive: SR leukemia 27.5% | RPMI-8226 leukemia 68.7% | OVCAR-8 ovarian 64.1% | OVCAR-5 ovarian 72.1% | OVCAR-4 ovarian 122% | SK-OV-3 ovarian 59.3% | IGROV1 ovarian 59.1% | OVCAR-3 ovarian 113% | NCI/ADR-RES ovarian 83.3%
active: HS 578T breast 8.78%

CCCn1cc2c(=O)nc3sc(Cc4ccccc4)c(C)n3c2n1
inactive: SR leukemia 73.8% | RPMI-8226 leukemia 99.5% | OVCAR-8 ovarian 91.8% | OVCAR-5 ovarian 111% | OVCAR-4 ovarian 99% | SK-OV-3 ovarian 104% | IGROV1 ovarian 105% | OVCAR-3 ovarian 99.3% | HS 578T breast 99.5% | NCI/ADR-RES ovarian 96.7%

O=S(=O)(NCCCNc1nccc(-c2c(-c3ccc(F)c(O)c3)nc3occn23)n1)c1ccc(Cl)cc1
inactive: SR leukemia 55.5% | RPMI-8226 leukemia 40.4% | OVCAR-8 ovarian 66.3% | OVCAR-5 ovarian 118% | OVCAR-4 ovarian 81.3% | SK-OV-3 ovarian 64.4% | IGROV1 ovarian 62.3% | OVCAR-3 ovarian 95.3% | HS 578T breast 64% | NCI/ADR-RES ovarian 96.4%

N#Cc1nc(-c2ccc(F)cc2)oc1S(=O)(=O)N1CCOCC1
active: SR leukemia -5.89% | OVCAR-3 ovarian -88.4%
inactive: RPMI-8226 leukemia 41.2% | OVCAR-8 ovarian 63.1% | OVCAR-5 ovarian 101% | OVCAR-4 ovarian 60.9% | SK-OV-3 ovarian 99.4% | IGROV1 ovarian 78.3% | HS 578T breast 123% | NCI/ADR-RES ovarian 91.1%

C#CCOc1cccc(Nc2ncnc3cc(NC(=O)C=C)ccc23)c1
active: OVCAR-8 ovarian 4.37% | IGROV1 ovarian 6.96% | OVCAR-3 ovarian 6.09%
inactive: SR leukemia 13% | RPMI-8226 leukemia 13.3% | OVCAR-5 ovarian 54.3% | OVCAR-4 ovarian 45.5% | SK-OV-3 ovarian 29.6% | HS 578T breast 18.2% | NCI/ADR-RES ovarian 14.9%

CN(C)Cc1ccc(O)c(C(=O)O)c1
inactive: SR leukemia 97.8% | RPMI-8226 leukemia 104% | OVCAR-8 ovarian 108% | OVCAR-5 ovarian 108% | OVCAR-4 ovarian 118% | SK-OV-3 ovarian 106% | IGROV1 ovarian 95.6% | OVCAR-3 ovarian 111% | HS 578T breast 109% | NCI/ADR-RES ovarian 105%

C=C1C(=O)O[C@H]2[C@H]1CC/C(COC(=O)c1cc3ccccc3s1)=C\CC[C@@]1(C)O[C@@H]21
inactive: SK-OV-3 ovarian 85.3%
active: SR leukemia -1.95% | RPMI-8226 leukemia -25.3% | OVCAR-8 ovarian -12% | OVCAR-5 ovarian -57.3% | OVCAR-4 ovarian -62% | IGROV1 ovarian -66% | OVCAR-3 ovarian -69% | HS 578T breast -17.7% | NCI/ADR-RES ovarian 1.73%

COc1ccc(C(=O)C/C(=C\c2ccc(Cl)cc2)C(=O)NCc2ccccc2)cc1
inactive: SR leukemia 60.3% | RPMI-8226 leukemia 75.7% | OVCAR-8 ovarian 82.3% | OVCAR-5 ovarian 99.5% | OVCAR-4 ovarian 105% | SK-OV-3 ovarian 79.3% | IGROV1 ovarian 86.3% | OVCAR-3 ovarian 100% | HS 578T breast 86.4% | NCI/ADR-RES ovarian 89.1%

NC(=O)c1cccc(-n2ccc3cc(NC(=O)c4ccc(N5CCOCC5)c(C(F)(F)F)c4)ccc32)n1
inactive: SR leukemia 26.5% | RPMI-8226 leukemia 12.2% | OVCAR-8 ovarian 31.9% | OVCAR-5 ovarian 70.1% | OVCAR-4 ovarian 47% | SK-OV-3 ovarian 43.3% | IGROV1 ovarian 74.8% | OVCAR-3 ovarian 48.7% | HS 578T breast 14% | NCI/ADR-RES ovarian 66.1%

COc1cc(/C=C2/C=C(c3ccccc3)N(CCc3ccc(S(N)(=O)=O)cc3)C2=O)cc(OC)c1OC
inactive: SR leukemia 82.4% | RPMI-8226 leukemia 66.8% | OVCAR-8 ovarian 91.6% | OVCAR-5 ovarian 118% | OVCAR-4 ovarian 101% | SK-OV-3 ovarian 103% | IGROV1 ovarian 101% | OVCAR-3 ovarian 110% | HS 578T breast 98.2% | NCI/ADR-RES ovarian 99.6%

C[PH+](c1nc2ccccc2nc1[PH+](C)C(C)(C)C)C(C)(C)C.C[PH+](c1nc2ccccc2nc1[PH+](C)C(C)(C)C)C(C)(C)C.[Au+].[Cl-] (stereo not given)
active: SR leukemia 6.59% | RPMI-8226 leukemia -18.1% | OVCAR-8 ovarian -54.3% | OVCAR-5 ovarian -100% | OVCAR-4 ovarian -100% | SK-OV-3 ovarian -100% | IGROV1 ovarian -87.9% | OVCAR-3 ovarian -100% | HS 578T breast -38.6% | NCI/ADR-RES ovarian -79.5%

Cc1c(-c2ccc(O)cc2)n(Cc2ccc(OCCN3CCCCCC3)cc2)c2ccc(O)cc12
active: SR leukemia 1.53%
inactive: RPMI-8226 leukemia 57.5% | OVCAR-8 ovarian 84.7% | OVCAR-5 ovarian 87.9% | OVCAR-4 ovarian 78.1% | SK-OV-3 ovarian 81.3% | IGROV1 ovarian 85.7% | OVCAR-3 ovarian 85.1% | HS 578T breast 68.4% | NCI/ADR-RES ovarian 85.7%

CCN(CC)CCCCCNc1cc(OC(=O)c2ccc(Cl)cc2)cc2cccnc12
inactive: SR leukemia 75.3% | RPMI-8226 leukemia 97.7% | OVCAR-8 ovarian 88.3% | OVCAR-5 ovarian 118% | OVCAR-4 ovarian 39.9% | SK-OV-3 ovarian 119% | IGROV1 ovarian 161% | OVCAR-3 ovarian 78.7% | HS 578T breast 117% | NCI/ADR-RES ovarian 95.1%

COc1cc2c(c(OC)c1OC)CCC(c1cccc(C(=O)Nc3cccc(Cl)c3)c1)O2 (stereo not given)
inactive: SR leukemia 30.5% | RPMI-8226 leukemia 39.1% | OVCAR-8 ovarian 75.1% | OVCAR-5 ovarian 75.3% | OVCAR-4 ovarian 70.3% | SK-OV-3 ovarian 64.9% | IGROV1 ovarian 63.8% | OVCAR-3 ovarian 85.3% | HS 578T breast 80.2% | NCI/ADR-RES ovarian 83.8%

CSc1nc2ccccc2cc1/C=C1/C=C(c2ccccc2)NC1=O
inactive: SR leukemia 27.4% | RPMI-8226 leukemia 81.9% | OVCAR-8 ovarian 82.5% | OVCAR-5 ovarian 99.5% | OVCAR-4 ovarian 84.7% | SK-OV-3 ovarian 85.1% | IGROV1 ovarian 79.4% | OVCAR-3 ovarian 71.7% | HS 578T breast 80% | NCI/ADR-RES ovarian 76.2%

N#C/C(=C\c1c(-c2ccccc2)[nH]c2ccccc12)C(N)=O
active: SR leukemia 9.47%
inactive: RPMI-8226 leukemia 46.2% | OVCAR-8 ovarian 102% | OVCAR-5 ovarian 107% | OVCAR-4 ovarian 62.5% | SK-OV-3 ovarian 93% | IGROV1 ovarian 77.1% | OVCAR-3 ovarian 81.2% | HS 578T breast 76.5% | NCI/ADR-RES ovarian 77.6%

CS(=O)(=O)Nc1cc(-c2ccc3ncnc(Nc4ccc5c(cnn5Cc5cccc(F)c5)c4)c3c2)cnc1Cl
active: SR leukemia 4.76% | RPMI-8226 leukemia -24.4% | OVCAR-5 ovarian 7.19% | SK-OV-3 ovarian -17.7% | IGROV1 ovarian -51.2% | OVCAR-3 ovarian -5.45% | HS 578T breast -14.8%
inactive: OVCAR-8 ovarian 28.1% | OVCAR-4 ovarian 26.4% | NCI/ADR-RES ovarian 78.2%

Cc1ccc(Nc2cc(N)nc(N)n2)cc1Cl
inactive: SR leukemia 108% | RPMI-8226 leukemia 81.6% | OVCAR-8 ovarian 94.5% | OVCAR-5 ovarian 94.6% | OVCAR-4 ovarian 90.3% | SK-OV-3 ovarian 93.8% | IGROV1 ovarian 91% | OVCAR-3 ovarian 96.7% | HS 578T breast 98.3% | NCI/ADR-RES ovarian 97%

COCCOc1cc2ncnc(N3CCN(c4ncc(S(=O)(=O)N5CCCCC5)cn4)CC3)c2cc1OCCOC
inactive: SR leukemia 72.9% | RPMI-8226 leukemia 90.2% | OVCAR-8 ovarian 97% | OVCAR-5 ovarian 114% | OVCAR-4 ovarian 105% | SK-OV-3 ovarian 123% | IGROV1 ovarian 99.2% | OVCAR-3 ovarian 114% | HS 578T breast 114% | NCI/ADR-RES ovarian 97.6%
